Compound activity: PubChem, National Center for Advancing Translational Sciences (NCATS)
Most compounds without a hit are left out; they make up all but 3% or so of the library.
PLK1 PBD block: inhibitors of human PLK1 polo-box domain binding; hit rate 2.8% among 360,000; Plk1 PBD binding of FITC phosphopeptide, fluorescence polarization; Potency, µM, without a hit: max response, negative = inhibition, most hits filed as inhibitors; P53350; note: series mostly up to about 57 µM; nearly all actives have a fitted effect of over 65% in size
VDR inh: blocks the human vitamin D receptor | VDR-SRC2-3 peptide fluorescence polarization, 2 h | Potency, µM, without a hit: max response, negative = inhibition, usual class: inhibitors | hit rate 0.93% among 400,000 | P11473
Target sequence (P11473 whole entry, looked up): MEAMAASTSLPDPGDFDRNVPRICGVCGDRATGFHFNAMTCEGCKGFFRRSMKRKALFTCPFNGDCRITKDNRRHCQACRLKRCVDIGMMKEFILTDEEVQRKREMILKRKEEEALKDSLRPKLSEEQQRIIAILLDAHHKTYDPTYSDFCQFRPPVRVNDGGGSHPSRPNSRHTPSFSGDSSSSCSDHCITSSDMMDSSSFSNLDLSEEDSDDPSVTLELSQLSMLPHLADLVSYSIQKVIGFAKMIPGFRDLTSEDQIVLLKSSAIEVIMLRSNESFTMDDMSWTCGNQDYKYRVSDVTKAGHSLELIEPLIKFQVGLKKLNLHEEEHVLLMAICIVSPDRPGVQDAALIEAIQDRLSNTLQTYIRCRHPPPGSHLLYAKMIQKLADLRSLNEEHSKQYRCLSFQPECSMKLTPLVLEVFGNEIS
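After 23 nl compound addition and a short centrifugation, plates sat for 2 hours at ambient temperature; polarization of fluorescence then indicated loss of VDR binding to peptide SRC2-3.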
ALOX12 inh: ALOX12 (human) lipoxygenase inhibition; P18054; purified 12hLO, xylenol orange hydroperoxide absorbance; Potency, µM (doses to about 108 µM), for the others: at the highest dose activity change, negative = inhibition, actives largely listed as inhibitors; hit rate 1.1% among 580,000; AID 1671190
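Hydroperoxide product was detected by ferrous iron/xylenol orange as the 573 to 405 nm absorbance ratio. Arachidonic acid at 40 uM (final) was turned over for 30 min at room temperature by 150 nM human 12hLO, pH 7.0 Hepes buffer, after 15 min compound preincubation.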
GCN5L2 inh: blocks human GCN5L2 histone acetyltransferase; Q92830; GCN5L2 HAT assay, ThioGlo1 CoA-SH fluorescence; hit rate 0.21% among 390,000; Potency, µM (highest dose often 58.9 µM), for the others: at the highest dose activity change, negative = inhibition, hits mostly inhibitors
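Fluorescence readout, Ex340nm/Em540nm: ThioGlo1 (50uM final) reacts with free CoA thiol released as 20nM GCN5L2 acetylates H3(1-25) peptide (75uM) using acetyl-CoA (70uM). Compound and enzyme sat 15 min beforehand; 20 min room-temperature reaction.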
* marks the source's active call; other numbers are inactive results; ! = not confirmed by another sample; [ ] = another dose, or the depositor's remark. Calls come from the whole dose curve; as a rule, active = well fitted curve in the direction sought with a large enough effect; inconclusive = small, poorly fitted or top-dose-only effect, or another doubt; inactive = no such curve, though single readings can be large; an effect the other way counts as inactive or inconclusive. % is set by controls: 0 for no effect and ±100 for the full control effect; potency is the fitted concentration of half-maximal effect.

How did COC(CN(C)C(=O)C1CCC(CNS(=O)(=O)c2ccc(C)cc2)CC1)OC (stereo not drawn) do in these assays?
PLK1 PBD block: 21µM*; VDR inh: -13%; ALOX12 inh: 0%; GCN5L2 inh: -21%

What do the screens show for `CN(C)CCNc1oc(-c2ccc(F)cc2)nc1S(=O)(=O)c1ccc2c(c1)OCCO2`?
ALOX12 inh: 32µM*

What do the screens show for `Cc1cc(C)c(O)c(CN(C)Cc2cc(Cl)cc(Cl)c2O)c1`?
PLK1 PBD block: -9%; VDR inh: 4%; ALOX12 inh: 40µM*

What do the screens show for `CCn1c(SCC(=O)Nc2ccc(Cl)cn2)nc2ccccc21`?
ALOX12 inh: -7%

How did Cc1noc(C)c1CCC(=O)Nc1nc(C(C)C)cs1 do in these assays?
ALOX12 inh: 9%

How did CC(=O)OCCNc1cc(SC(C)C)c2nonc2c1[N+](=O)[O-] do in these assays?
PLK1 PBD block: -6%; VDR inh: 16%; ALOX12 inh: 148%; GCN5L2 inh: -9%

How did CCOC(=O)C1C(=O)C=C(c2ccccc2)CC1c1ccc(Br)cc1 (stereo not drawn) do in these assays?
ALOX12 inh: 10%

Results for NS(=O)(=O)c1ccc(NC(=S)N2CCN(Cc3ccc4c(c3)OCO4)CC2)cc1 ?
PLK1 PBD block: 12µM*; VDR inh: -1%; ALOX12 inh: 1%; GCN5L2 inh: -10%

What do the screens show for `Cc1ccc2[nH]c3c(=O)n(CCC4=CCCCC4)cnc3c2c1`?
PLK1 PBD block: -8%; VDR inh: 9%; ALOX12 inh: 11%; GCN5L2 inh: -1%

How did COc1cccc(-c2[nH]nc3c2C(c2ccoc2)C(C#N)=C(N)O3)c1 (stereo not drawn) do in these assays?
PLK1 PBD block: 27µM*; VDR inh: -5%; ALOX12 inh: -25%; GCN5L2 inh: -12%

What do the screens show for `O=[N+]([O-])c1ccc(N2CCCCCC2)c([N+](=O)[O-])c1`?
PLK1 PBD block: -12%; VDR inh: -19%; ALOX12 inh: inconclusive; GCN5L2 inh: -2%

Results for N#Cc1c(NC(=O)c2ccccc2Cl)n(Cc2ccccc2)c2nc3ccccc3nc12 ?
PLK1 PBD block: 15µM*; VDR inh: inconclusive; ALOX12 inh: inconclusive; GCN5L2 inh: inconclusive

What do the screens show for `COC(=O)C1=NN(C(=O)c2ccc(Cl)cc2)C(O)(c2ccccc2)C1` (stereo not drawn)?
PLK1 PBD block: -11%; VDR inh: -3%; ALOX12 inh: 6%; GCN5L2 inh: 1.4µM*

How did Cc1ccc(S(=O)(=O)CNC(=S)c2cccc(Cl)c2)cc1 do in these assays?
PLK1 PBD block: inconclusive; VDR inh: inconclusive; ALOX12 inh: 10µM*; GCN5L2 inh: -2%

How did N#Cc1ccc(CSc2ccc3c(c2)OCCCO3)cc1 do in these assays?
ALOX12 inh: -19%

Results for COc1cccc(-n2nnnc2SCC(=O)Nc2ccc(NC(C)=O)cc2)c1 ?
PLK1 PBD block: 24µM*; VDR inh: -18%; ALOX12 inh: -6%; GCN5L2 inh: -3%

Results for N#CC1=C(N)OC2=C(C(=O)CCC2)C1c1cccc2ccccc12 (stereo not drawn) ?
ALOX12 inh: 4%

What do the screens show for `Cc1ccnc(NC(=O)CCC(=O)N(CC(=O)NCc2ccccc2)c2ccc3c(c2)OCO3)c1`?
PLK1 PBD block: 3µM*; VDR inh: -4%; ALOX12 inh: 13%; GCN5L2 inh: 1%

Results for COc1cccc(N2CCN(c3ccc4nnc(CCC(=O)Nc5ccc(F)cc5)n4n3)CC2)c1 ?
PLK1 PBD block: -9%; VDR inh: -18%; ALOX12 inh: -2%; GCN5L2 inh: 0%

How did CN1CCN(c2nc(-c3ccc(C(C)(C)C)cc3)nc3ccccc23)CC1 do in these assays?
PLK1 PBD block: -10%; VDR inh: -29%; ALOX12 inh: 32µM*; GCN5L2 inh: 0%

Results for Cc1cc(C(=O)N2CCCCC2)c2c(C3CCCN3)noc2n1 (stereo not drawn) ?
ALOX12 inh: 0%[6.33 µM]

How did COc1ccc(C=C2OC(=O)C(C(C)=O)=C2O)cc1 do in these assays?
PLK1 PBD block: -11%; ALOX12 inh: 45µM*

How did Cc1ccccc1C(=O)Nc1cccc(NC(=O)c2ccc(C(C)(C)C)cc2)c1 do in these assays?
VDR inh: 50µM*; ALOX12 inh: 12%; GCN5L2 inh: 0%

Results for COc1cccc(-c2nc(-c3cc4ccccc4o3)cs2)c1OC ?
ALOX12 inh: -24%

What do the screens show for `Cc1ccccc1-c1nc(CS(=O)(=O)CC(=O)NCc2ccccc2Br)c(C)o1`?
ALOX12 inh: -29%

How did O=C(Nc1nnc(-c2ccncc2)o1)c1ccccc1 do in these assays?
PLK1 PBD block: 7.5µM*; VDR inh: inconclusive; ALOX12 inh: 0%; GCN5L2 inh: -18%

Results for O=C(NC1CC1)[C@@H]1CN(Cc2cc(F)c(F)cc2F)C[C@H]1CO ?
ALOX12 inh: 30%

What do the screens show for `CN(C)c1nc(C=C(C#N)C#N)c(Cl)n1-c1ccc(F)cc1`?
PLK1 PBD block: 15µM*; VDR inh: 25µM*; ALOX12 inh: inconclusive; GCN5L2 inh: -7%

Results for Cc1ccc(C(CNC(=O)c2cc(=O)c3cc(Br)ccc3o2)N2CCCCC2)o1 (stereo not drawn) ?
ALOX12 inh: -24%

How did CC1CCN(C(=O)C(C)OC(=O)CSc2ccc([N+](=O)[O-])cc2)CC1 (stereo not drawn) do in these assays?
PLK1 PBD block: 15µM*; VDR inh: inconclusive; ALOX12 inh: inconclusive; GCN5L2 inh: -1%

Results for CCC(C)(C)NC(=O)c1ccc(C(=O)O)cc1 ?
ALOX12 inh: -4%

How did CC(=O)Nc1ccc(NC(=O)CCn2cnc3c2c(=O)n(C)c(=O)n3C)cc1 do in these assays?
ALOX12 inh: -3%

How did CC[C@@H]1C=C(C(=O)O)[C@H](c2ccc(Cl)cc2)N1S(=O)(=O)c1ccc(C)cc1 do in these assays?
PLK1 PBD block: -1%; VDR inh: -10%; ALOX12 inh: inconclusive; GCN5L2 inh: 1%

Results for COc1cccc(/C=C/C(=O)C23CC4CC(CC(C4)C2)C3)c1OC ?
ALOX12 inh: 6%

What do the screens show for `Cc1c(Br)c(=O)oc2c(Br)c(O)c(O)cc12`?
PLK1 PBD block: 0%; VDR inh: -9%; ALOX12 inh: 22µM*; GCN5L2 inh: -2%

Results for O=C(c1ccc(Cl)cc1)N1CC2(CCCN(Cc3ccc(Cl)cc3)C2)Cc2ccccc21 (stereo not drawn) ?
ALOX12 inh: 3.5µM*

How did COc1cc(/C=C/C(=O)c2ccc(C#N)cc2)cc(Br)c1O do in these assays?
ALOX12 inh: 8.9µM*

Results for N#C/C(=C\c1ccc(OCc2ccccc2)cc1)c1ccccc1 ?
ALOX12 inh: 5%

What do the screens show for `O=C1Nc2ccccc2C1=Nc1ccc(Br)cc1`?
PLK1 PBD block: -20%; VDR inh: 22µM*; ALOX12 inh: inconclusive; GCN5L2 inh: -9%

What do the screens show for `N#C/C(=C/c1ccc(N2CCCCC2)o1)c1cccc(F)c1`?
PLK1 PBD block: -9%; VDR inh: 40µM*; ALOX12 inh: 10µM*; GCN5L2 inh: -12%
